This note sets out measurements from ChEMBL document CHEMBL4513216, “Probing the Open Global Health Chemical Diversity Library for Multistage-Active Starting Points for Next-Generation Antimalarials” (ACS Infect Dis, 2020).

Molecules are shown by their SMILES. The whole screen tested about 69,000 compounds, of which about 8,600 (12%) showed an effect of 50% or more. The list comes from a sample in which strong results are over-represented; it also holds similar structures and randomly drawn compounds.

In the experiment the test system is Plasmodium berghei. The experiment in a line: Screen against P. berghei liver stage (PbLuc), transformed with Luciferase, at 10uM. The note with it: tested at 10 uM. Format: functional, HepG2.
Take `Cc1nc(C)c2c(n1)CCN(Cc1ccsc1)CC2`: the INHIBITION is -5.08%. With `CC(C)[C@@H]1CN(C(=O)CN(C)Cc2ccccc2)C[C@H]1C(=O)O` the figure was 47.9%. With `CNC(=O)[C@H]1C[C@@H]2CN(S(=O)(=O)c3ccc(F)cc3)C[C@@H]2N1C` the figure was 35.8%; with `O=C(Cc1cccc(F)c1)N1CCCCC1c1ccn2ccnc2n1` (stereo unspecified), 9.1%. In the case of `Cc1ccc(CN(C)C(=O)CNC(=O)N2CCc3ccccc3C2)o1` it was -1.45%; in that of `Cc1noc(C(C)N2CCN(c3ncnc4sccc34)CC2)n1` (stereo unspecified), 68.8%; in that of `CCCOc1ccc(Cl)cc1NC(=O)NCCC(=O)N(C)C`, -5.32%. For the compound `Cc1nnc(NC(=O)CN2CCc3nn(C)c(=O)cc3C2)s1`, the INHIBITION is recorded as 62.9%. With `CCc1nn(-c2cc(Oc3cc(C)ccc3C)ncn2)c(N)c1C#N` the figure was 57.8%. As for `CC1(C)C[C@H](CCNC(=O)c2ccncc2)c2ccccc2O1`, the INHIBITION was found to be 27.8%. As for `Cc1cnn(C2CN(Cc3nc(C(C)(C)C)no3)C2)c1`, the INHIBITION is listed as 29.4%. In the case of `Cc1nn2c(N3CCC(O)C3)cc(-c3ccccc3)nc2c1C` (stereo unspecified) it was 38.5%; in that of `CCS(=O)(=O)NCCCNC1CSCCc2ccccc21` (stereo unspecified), 60.9%; in that of `CCOC(=O)N1CCC(Oc2ccc(C(F)(F)F)cn2)CC1`, -16.4%. With `CCOc1ccc(CNC(C)c2cccc(S(=O)(=O)NC)c2)cc1` (stereo unspecified) the figure was 46.6%; with `CCN1CCn2c(-c3cccc(F)c3)cnc2C12CCN(C(C)=O)CC2`, 85.2%. Consider `CNc1ccc(CC2CCCN(C(=O)c3cccc(C)n3)C2)nn1` (stereo unspecified), for which the INHIBITION is 45.6%. With `Cc1cc(CNC(=O)Cc2c(C)nc3cc(=O)[nH]n3c2C)no1` the figure was 31.1%; with `Cc1nc(C2(O)CCCNCC2)sc1CCOc1ccccc1F` (stereo unspecified), 0.301%; with `CCn1cc(-c2nn3c(C(F)(F)F)nnc3s2)cn1`, -11.4%. As for `CN(Cc1csc(-c2cccs2)n1)Cc1ncccc1C(=O)O`, the INHIBITION is 5.91%. In the case of `Cc1ccc(S(N)(=O)=O)cc1C(=O)NC1CCCC1` it was 12.2%. With `Cc1cnn(C2CN(Cc3noc(-c4ccccc4)n3)C2)c1`, the INHIBITION is listed as 8.77%. In the case of `CN(C)C(=O)CNC(=O)c1cc2ccccc2nc1N1CCCC1` it was 42.3%.

Consider `CCC(CO)N(Cc1ccc(F)cc1)Cc1c(C)nn(C)c1Cl` (stereo unspecified), for which the INHIBITION was determined as -8.66%. In the case of `NC(=O)C1(c2cnccn2)CCCN1Cc1cccc(Cl)c1` (stereo unspecified) it was 15.9%.

In the case of `O=C(c1cnccn1)N1CC[C@@H]2CO[C@@H](CN3CCCC3)[C@@H]2C1`, the INHIBITION is 37.8%. With `c1cncc(CN2CCc3c(nnn3CC3CC3)C2COCC2CC2)c1` (stereo unspecified) the figure was 27.4%; with `Cc1nc(CN2CC[C@@H]3O[C@@H](C(=O)N4CCOCC4)C[C@@H]32)cs1`, 30.9%; with `O=S(=O)(c1ccc(F)cc1)N1CC[C@H]2[C@H]1CCN2c1ncccn1`, 2.4%. Consider `CCCn1ncc2c(C(=O)Nc3n[nH]c(SC)n3)cc(C3CC3)nc21`, for which the INHIBITION is recorded as 53%.

Turning to `COCCc1noc(CN2CCOC(Cn3cc(C)cn3)C2)n1` (stereo unspecified), the INHIBITION is given as -90.9%. `Cc1nc(CNC2CCN(Cc3ccccc3)C2)sc1C` (stereo unspecified): the INHIBITION is reported as 47.9%. In the case of `Cc1ccc(OCCC(=O)NC2CCc3nccn3C2)cc1` (stereo unspecified) it was 22.1%. With `CN(CCOc1ccccc1F)C1CCOC1=O` (stereo unspecified) the figure was 33%; with `Cn1ccnc1CN1CCC(F)(F)C2(CCN(c3cccnc3)C2)C1` (stereo unspecified), 31.2%; with `Cn1cc(-c2ccc(C3CCCCN3Cc3cccnc3)cn2)cn1` (stereo unspecified), 9.05%. For `O=C(CC1CC1)NCc1cn2c(n1)CN(CC1CC1)CC2`, the INHIBITION is recorded as 9.67%.

In the case of `Cc1cc(NC(=O)c2ccccc2Br)n(C)n1`, the INHIBITION is given as 53.2%.

As for `COc1ccccc1CN1CC(OC)CN(C(=O)CC(C)C)CC1=O` (stereo unspecified), the INHIBITION was 4.82%. For `COCCOc1ccc(CNC2CCc3ncnn3C2)cc1OC` (stereo unspecified), the INHIBITION is recorded as 49.5%.

On to `CNCc1cc(C)n(-c2ccccc2OC)c1C`, for which the INHIBITION was 70.3%. For the compound `CC(C)CCN(C(=O)Nc1cccc(C(=O)N(C)C)c1)C1CC1`, the INHIBITION came out at 84.1%.

As for `COc1ccc(C(C)NCc2c[nH]nc2C)cc1Br` (stereo unspecified), the INHIBITION is given as 43.9%. With `N#Cc1ccc(S(=O)(=O)NC(=O)C2CC(c3ccccc3)=NO2)cc1` (stereo unspecified) the figure was 6.09%.

`OCc1nnn2c1CN(Cc1cccnc1)CCC2`: the INHIBITION worked out at 29%. With `CC(c1ccncc1)n1cc2nc(N(C)C)[nH]cc-2c1=O` (stereo unspecified), the INHIBITION was found to be -27.5%. Consider `CC(C(=O)N1CCC(Cc2ccc(F)cc2)CC1)n1ccnc1` (stereo unspecified), for which the INHIBITION was found to be 32.8%.

Consider `Cc1cnc(Nc2cccc(C3CCCN3Cc3cn(C)nc3C)n2)s1` (stereo unspecified), for which the INHIBITION worked out at 64.5%.

As for `COc1ccc(F)c(CN2CCCC(O)(CNCC(C)(C)C)C2=O)c1` (stereo unspecified), the INHIBITION came to 71.7%. In the case of `CCC[C@@H]1CN(C(=O)c2cc3ccccc3cc2O)C[C@H]1N(C)C` it was 51.5%; in that of `CCNC(=O)[C@@H]1C[C@H](N)CN1C(=O)Cc1cc(C)ccc1C`, -1.91%; in that of `CCc1ccc(C(=O)N2CCCC(c3nn[nH]n3)C2)cc1` (stereo unspecified), 67.4%. On to `Cc1ccc(NC2CCCN(CCc3ccccc3)C2)nn1` (stereo unspecified), for which the INHIBITION stood at -28%. On to `O=C(CN1CCCC1Cn1cncn1)NCCc1c(F)cccc1F` (stereo unspecified), for which the INHIBITION amounted to 57.2%. With `CS(=O)(=O)NC1CCCN(C(=O)NCc2cccnc2)C1` (stereo unspecified) the figure was -6.62%; with `CC(C)c1nc(CN2CCCN(Cc3nnc(C4CC4)o3)CC2)no1`, -33.5%; with `CCOC(=O)N1CCN(c2nc(N3CCCC3)c3ccccc3n2)CC1`, 3.68%.

On to `COc1cccc2c1ccn2CCC(=O)N1CCC(C(=O)O)CC1`, for which the INHIBITION is recorded as 25.1%. In the case of `O=C(NCc1cc[nH]n1)NCC(O)c1ccc(F)c(F)c1` (stereo unspecified) it was -48.4%; in that of `Cc1cc2ccccc2n1CCC(=O)N1CCC2(CC1)CNC(=O)C2`, 29.4%; in that of `CC(C)N1[C@H](Cn2cccn2)C[C@@H]2CN(Cc3ccoc3)CC[C@@H]21`, 57.9%. As to `CCc1ccc(NC(=O)N2Cc3c(CN(C)C)nn(C)c3C2)cc1`, the INHIBITION is 33%. In the case of `CN(Cc1nccn1C)S(=O)(=O)N1CCCC1c1ccco1` (stereo unspecified) it was 15.7%; in that of `CSCC(CCO)NC(=O)Nc1ccc(C)cc1Br` (stereo unspecified), 36.8%; in that of `CCc1cc(NC(=O)C2CCCN(C(=O)NCC(C)C)C2)[nH]n1` (stereo unspecified), 19.3%. For `O=C(CCc1nc(-c2ccccn2)no1)N1CCCC1c1ccsc1` (stereo unspecified), the INHIBITION was 7.08%. `COCC1COCCC12CCN(S(=O)(=O)c1ccccc1C)CC2` (stereo unspecified): the INHIBITION is 48.4%. For `CCN1CCN(C2CCN(Cc3noc(C4CC4)n3)CC2)C1=O`, the INHIBITION was 35.9%. In the case of `Cc1nn(C)c(C)c1C1CCCN1C(=O)CCCc1ccccn1` (stereo unspecified), the INHIBITION is on record as 23.4%. As for `Cc1csc2c(=O)n(CCSc3cnn[nH]3)cnc12`, the INHIBITION was found to be 18.5%. In the case of `COc1ccc(C(C)NCc2cscn2)cc1Cn1cccn1` (stereo unspecified) it was 41.4%; in that of `COc1ccc2nnc(CCCC(=O)Nc3nc4c(s3)CCC4)n2n1`, 38.4%. With `CCO[C@H]1C[C@@H](O)C12CCN(C(=O)CN1CCCCCC1=O)CC2`, the INHIBITION is recorded as 24.3%. With `CNc1cc(C2CCCN(C(=O)c3ccc(=O)[nH]n3)C2)ccn1` (stereo unspecified) the figure was 15.5%; with `COCCNc1nc(N2CCOCC2)nc2nccnc12`, -2.93%; with `CN1C[C@@H]2CN(C(=O)NCc3cccc(F)c3)CCC[C@]2(C(=O)O)C1`, -10.5%.

Take `Cc1cc(C)nc(N2CCC(c3cncc(-n4ccnc4)n3)CC2)n1`: the INHIBITION was 66.4%.

As for `Cc1noc(NC(=O)c2ccccc2)n1`, the INHIBITION is listed as -10.6%.

In the case of `Cc1nc(-c2ccnc(N3CCNCC3)n2)no1`, the INHIBITION is on record as -17%. In the case of `COc1c(C2CCCN2C(=O)c2c(C)noc2C(C)C)c(C)nn1C` (stereo unspecified) it was 35.9%; in that of `CCOc1ncnc2c1CCN(S(=O)(=O)c1ccccc1)CC2`, 41.2%. In the case of `c1ccc(CCc2n[nH]c(C3CCC3)n2)cc1` it was -31.9%; in that of `CN(C)C(=O)CO[C@H]1CO[C@@]2(CCN(Cc3ccsc3)C2)C1`, 24%. In the case of `CO[C@@]1(C)C[C@@H](O)C12CCN(C(=O)C1(c3ccccc3F)CC1)CC2` it was 32.5%.

Consider `Cc1ccc(CN(C)C(=O)CN2CCCC(Cn3cncn3)C2)cc1` (stereo unspecified), for which the INHIBITION was determined as 51.1%. With `Cc1ccc(Cl)c(CN2CCC(c3nccn3C(C)C)CC2)c1F` the figure was -7.71%; with `Cc1nc(NC(=O)C(C)N(C)Cc2cccc(C#N)c2)sc1C` (stereo unspecified), -24.7%. For `CN1CCO[C@@H]2CN(C(=O)NCc3cccc(F)c3)CC[C@@H]2C1`, the INHIBITION was 17.7%. In the case of `COc1ccccc1C1CCN(c2ccc3cc[nH]c3n2)CC1` it was 88.2%; in that of `c1ccc(-c2cccc(-c3ccn(CCN4CCCCC4)n3)c2)nc1`, 48.4%. In the case of `Cn1cnc(S(=O)(=O)N2CCSC3(CCCCC3)C2)c1` it was -37.8%. Regarding `CC(C)NC(=O)N1CCN(CCn2cccn2)c2ncccc2C1`, the INHIBITION is on record as 5.89%.

Consider `CC(C)N(C)Cc1cnc2n1CCN(C(=O)Cc1ccsc1)C2`, for which the INHIBITION amounted to -13%. With `O=c1[nH]ncn1-c1cccc(C(F)(F)F)c1`, the INHIBITION is on record as 42.1%. With `CCN(CC)S(=O)(=O)CC(=O)N1CCc2ccc(C)cc21` the figure was 57.5%. With `COc1ccc(-c2ccnc(N)c2)c(C)c1` the figure was 29.1%. As for `O=C1OCCN1CCSc1nnnn1CC(F)(F)F`, the INHIBITION was found to be 42.4%. With `O=C(c1ccc[nH]1)N1C[C@H](OCc2ccccn2)[C@H]2COC[C@H]21` the figure was 64.8%; with `CCn1nnc2c1C(COCCN(C)C)CN(Cc1ccc(C)s1)C2` (stereo unspecified), -22.1%; with `O=C1CCc2cc(-c3csc(CCN4CCOC4=O)n3)ccc2N1`, -26.6%. Take `CC(C)COC1CCN(C(=O)c2ccc(C(F)(F)F)[nH]c2=O)CC1`: the INHIBITION came out at 63.5%. Regarding `COc1ccc(S(=O)(=O)N2CCC(O)(CN(C)C)C2)cc1` (stereo unspecified), the INHIBITION is recorded as 38.2%. On to `Cc1cnn(CCNCC(O)c2ccc(F)c(F)c2)c1` (stereo unspecified), for which the INHIBITION is listed as 7.21%. Consider `COC1COC2(CCN(C(=O)c3cscn3)CC2)C1` (stereo unspecified), for which the INHIBITION turned out to be 53.9%. Turning to `COc1ccc(C(=O)N2CC(=O)N(Cc3cccs3)CC(O)C2)cc1` (stereo unspecified), the INHIBITION was 27.5%.
